VACV mCherry inh: inhibitors of vaccinia virus infection (mCherry reporter signal). 310,000 compounds, 0.63% hits. Potency, µM (highest dose often 36.5 µM), most hits filed as inhibitors. Vaccinia virus mCherry reporter infection, fluorescence; calls by dose curve; tested in A549 cells; also: nearly all actives have a fitted effect of over 35% in size
VACV Venus inh: vaccinia inhibition (Venus reporter); 330,000 compounds, 0.46% hits; Potency, µM (doses to about 36.5 µM), hits mostly inhibitors; AID 720580; Vaccinia virus Venus reporter expression, fluorescence; calls by dose curve; tested in A549 cells; also: nearly all actives have a fitted effect of over 30% in size
Sm TGR inh: inhibitors of Schistosoma mansoni thioredoxin glutathione reductase; purified TGR, DTNB reduction, TNB absorbance 405 nm; Potency, µM (top dose mostly 114 µM), most hits filed as inhibitors; 360,000 compounds, 3% hits; also: nearly all actives have a fitted effect of over 60% in size
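First, TGR (20 nM dispensed) and NADPH were mixed with compound. Second, a 15 min room-temperature incubation followed. Third, further NADPH and then DTNB were added to start the reaction. Finally, TNB absorbance was monitored kinetically.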
FMDV inh: antivirals against foot and mouth disease virus | FMDV antiviral cell-based qHTS | Potency, µM (series often up to 57.9 µM), hits mostly inhibitors | 410,000 compounds, 1.2% hits | AID 1159524; calls by dose curve; tested in HEK293T cells; also: read-out not given here; nearly all actives have a fitted effect of over 45% in size
HCV inh: inhibitors of hepatitis C virus infection; AID 651820; 340,000 compounds, 3.4% hits; Potency, µM (series often up to 41.8 µM), actives largely listed as inhibitors; Huh7.5.1 HCVcc-Cre infection, luciferase reporter, 44 h
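Antiviral activity was scored by luciferase reporter output from cells infected with HCVcc-Cre (~0.5 moi) in presence of compound, 44 h infection period, cells seeded 1,000/well 4 h prior.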
HCMV antiviral: inhibitors of human cytomegalovirus. HFF cells, HCMV-luciferase reporter, 72 h; hits give low values. activity change, negative = inhibition, % at 57.5 µM. 410,000 compounds, 4.5% hits; in the data active = activity change below about -60%; inconclusive = no clear call, values can overlap the other calls; inactive = above about -39%
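After 16 h attachment at 37C, HFF cells received test compound and HCMV-luciferase (1 PFU/cell); reporter luminescence read 72 h later, data normalized against buffer-only and known inhibitor Salinomycin.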
Of the large screens only hits and unclear results are named; the others gave an inactive call. Hits are enriched below; roughly 9.3% of the tested compounds scored in any of these assays. Unless noted, calls follow the shape of the dose curve; as a rule, active = well fitted curve in the direction sought with a large enough effect; inconclusive = small, poorly fitted or top-dose-only effect, or another doubt; inactive = no such curve, though single readings can be large; an effect the other way counts as inactive or inconclusive.

COC(=O)c1[nH]c2cc(OC)ccc2c1NC(=O)CN1CCN(c2cccc(C)c2)C(C)C1 (stereo unspecified)	VACV mCherry inh inconclusive, VACV Venus inh inconclusive, FMDV inh inconclusive, HCV inh 10µM
O=C(O)C1CCC(NSc2ccccc2[N+](=O)[O-])CC1 (stereo unspecified)	Sm TGR inh inconclusive (no result: VACV mCherry inh, VACV Venus inh)
c1coc(CNc2nc3ccccc3s2)c1	none
CCOP(=S)(OCC)SCSc1ccc(Cl)cc1	none (no result: VACV mCherry inh, VACV Venus inh, Sm TGR inh, FMDV inh, HCV inh)
CC(C)c1nc(SCC(=O)N2CC(=O)Nc3ccccc32)c2ccccc2n1	VACV mCherry inh inconclusive, VACV Venus inh inconclusive, FMDV inh 16µM, HCV inh inconclusive, HCMV antiviral -87 (no result: Sm TGR inh)
Cc1cccc(N=C2Sc3nc4c(C)c(C)ccc4cc3CN2CCN2CCOCC2)c1	VACV Venus inh inconclusive, HCV inh 12.6µM
S=C(NCc1ccc(Cl)cc1Cl)NC1CCCCC1	VACV mCherry inh inconclusive, VACV Venus inh inconclusive, HCV inh inconclusive, HCMV antiviral -78
CCCCc1c(-c2ccccc2OC)ncn1Cc1ccc(-c2ccccc2)cc1	VACV mCherry inh inconclusive, VACV Venus inh inconclusive, FMDV inh 28µM (no result: Sm TGR inh, HCV inh)
COc1cc(C2Nc3cc(Cl)c(S(N)(=O)=O)cc3S(=O)(=O)N2)ccc1OCc1ccccc1 (stereo unspecified)	none
c1coc(-c2nc(-c3ccco3)c(-c3ccco3)nc2-c2ccco2)c1	Sm TGR inh 0.708µM
c1ccc2c(C(c3nnnn3-c3ccc4c(c3)OCCO4)N3CCOCC3)ccnc2c1 (stereo unspecified)	none (no result: Sm TGR inh, HCV inh)
C#CCOCCOCCOCCNc1nc(N2CCN(C(=O)CCCCCCCCCCNC(=O)[C@H](CCCCN)n3cc(CCO)nn3)CC2)nc(N2CCN(C(=O)CCCCCCCCCCNC(=O)[C@H](CCCN=C(N)N)n3cc(C[C@@H](C)CC)nn3)CC2)n1	VACV mCherry inh inconclusive, VACV Venus inh 10µM, FMDV inh inconclusive, HCV inh inconclusive (no result: HCMV antiviral)
CC(=O)n1cc(N(C(=O)CCl)c2ccccc2)c2ccccc21	Sm TGR inh 0.501µM, FMDV inh 14.1µM, HCV inh 1µM, HCMV antiviral -97.6
O=C(Oc1ccnc2cc(Cl)ccc12)N1CCCCCC1	VACV Venus inh inconclusive, HCV inh inconclusive, HCMV antiviral -101 (no result: VACV mCherry inh)
COc1cc2ccccc2cc1C(=O)N1CCN(c2nc3ccc(F)cc3s2)CC1	FMDV inh inconclusive, HCMV antiviral -64.4 (no result: HCV inh)
O=C(Nc1ccccc1N1CCOCC1)C1Cc2ccccc2CN1C(=O)c1ccco1 (stereo unspecified)	Sm TGR inh inconclusive
O=C1Nc2c(c(=O)[nH]c(=O)n2Cc2ccccc2)C1(NS(=O)(=O)c1ccccc1)C(F)(F)F (stereo unspecified)	none
COc1ccc(C(=O)Nc2cc(NC(=O)c3ccco3)ccc2OC)cc1Cl	none (no result: HCV inh)
CSc1ccc(/C=C(/Sc2nnc(-c3ccccc3)o2)C(=O)O)cc1	HCMV antiviral -69
COc1cccc(C2CC3C(=O)C=CC2N3Cc2ccccc2)c1 (stereo unspecified)	FMDV inh inconclusive, HCMV antiviral -97
COc1ccc(/C(O)=C2/C(=O)C(=O)N(Cc3ccco3)C2c2cccs2)cc1 (stereo unspecified)	none (no result: FMDV inh)
COc1ccccc1NC(=O)Oc1ccc(NC(=O)c2ccco2)cc1	Sm TGR inh inconclusive (no result: VACV mCherry inh, VACV Venus inh)
Cc1nc2c(-c3ccc(Cl)cc3)c(C)[nH]n2c(=O)c1Cc1ccccc1	VACV mCherry inh 6.3µM, VACV Venus inh inconclusive, HCV inh inconclusive, HCMV antiviral -99
CN(C)CCNC(=O)c1cccc(-c2cnc3c(NC=O)cc(-c4cccc(F)c4)cn23)c1	HCMV antiviral -87.4 (no result: Sm TGR inh, HCV inh)
CC1C(C)C(O)(c2ccccc2)CCN1C (stereo unspecified)	none (no result: VACV mCherry inh, VACV Venus inh)
C#CCOCCOCCOCCNc1nc(N2CCN(C(=O)[C@H](CCCCN)n3cc(CC(C)O)nn3)CC2)nc(N2CCN(C(=O)[C@H](Cc3ccc(O)cc3)n3cc(CCO)nn3)CC2)n1 (stereo partly specified)	none (no result: Sm TGR inh)
CCCCn1c(=O)[nH]c(=O)c2c1nc(-c1cc(Br)ccc1OC)n2C	none
O=C(Nc1ccccc1F)Nc1cccnc1Cl	none (no result: Sm TGR inh)
O=C1[C@@H](Oc2ccccc2)[C@@H](c2ccccc2)N1c1ccccc1	none (no result: Sm TGR inh)
COc1cc(NC(=O)COc2ccccc2[N+](=O)[O-])ccc1NC(=O)c1cccs1	VACV Venus inh inconclusive, HCV inh inconclusive, HCMV antiviral inconclusive (no result: Sm TGR inh)
Cc1ccc(N2CCN(c3ccc(C)cc3)C(CC(=O)O)C2=O)cc1 (stereo unspecified)	none (no result: VACV mCherry inh, VACV Venus inh)
CCN(CC)CCNC(=O)Cc1c(C(=O)O)n(CC)c2ccccc12	none (no result: FMDV inh)
Cc1ccccc1S(=O)(=O)Cc1ccc(C(=O)N2CCN(c3cccc(C)c3C)CC2)o1	VACV Venus inh inconclusive, FMDV inh 25.1µM, HCV inh 5.01µM
COc1ccc(-c2nc3ccccc3nc2-c2ccc(OC)cc2)cc1	HCV inh inconclusive, HCMV antiviral inconclusive (no result: VACV mCherry inh, VACV Venus inh)
CC(C)(C)C(=O)Nc1ccc(C(=O)N/N=C/C2CC3C=CC2C3)cc1 (stereo unspecified)	none
c1ccc2[nH]c(CSc3nnc(-c4ccncc4)o3)nc2c1	VACV Venus inh inconclusive, FMDV inh inconclusive, HCV inh inconclusive (no result: VACV mCherry inh)
Nc1ncnc2c1ncn2[C@@H]1O[C@H](COP(=O)(O)CP(=O)(O)O)[C@@H](O)[C@H]1O	none (no result: Sm TGR inh)
Cc1c(C(=O)N2CCN(Cc3ccc4c(c3)OCO4)CC2)sc2ncnc(N3CCN(c4ccccc4)CC3)c12	FMDV inh 2.51µM, HCV inh inconclusive, HCMV antiviral -85.8 (no result: VACV mCherry inh, VACV Venus inh)
COc1cc(C(=O)OCC(=O)NC2CCCC2)cc(NC(=O)c2ccco2)c1OC	none (no result: VACV mCherry inh, VACV Venus inh)
CC1(C)Cc2c(C#N)c(N)sc(=S)c2CS1	Sm TGR inh 31.6µM (no result: VACV mCherry inh)
O=C(CSc1nccn(-c2ccc3c(c2)OCCO3)c1=O)Nc1ccccc1	HCV inh inconclusive
O=C(c1ccc(S(=O)(=O)Cc2ccccc2Cl)c([N+](=O)[O-])c1)N1CCN(c2ccccn2)CC1	VACV mCherry inh inconclusive, Sm TGR inh 7.94µM, FMDV inh 15.8µM, HCV inh inconclusive, HCMV antiviral -97.2
Cc1c(Cl)cccc1N=Cc1ccc([N+](=O)[O-])s1	Sm TGR inh 40µM, HCMV antiviral -108 (no result: VACV mCherry inh, VACV Venus inh)
COc1ccc(N2CCN(C(=O)COC(=O)CCS(=O)(=O)c3ccc(C)cc3)CC2)cc1	none
O=C(Nc1cccnc1Cl)c1cc([N+](=O)[O-])ccc1Cl	HCMV antiviral -75
CCCC(C)NC(=O)c1ccccc1SC (stereo unspecified)	none (no result: Sm TGR inh)
CC(C(=O)c1ccccc1)C(O)c1ccccn1 (stereo unspecified)	none (no result: Sm TGR inh)
COc1ccc(-c2nc(CSCC(=O)NCc3ccco3)c(C)o2)cc1	Sm TGR inh 45µM, FMDV inh inconclusive (no result: VACV mCherry inh, VACV Venus inh, HCMV antiviral)
O=C(CCN1C(=O)/C(=C/c2ccccc2Cl)SC1=S)NC1=NCCS1	none
CCOC(=O)C1C(C(=O)Nc2cccc(C(F)(F)F)c2)C1C(=O)NC(C)C (stereo unspecified)	FMDV inh 32µM
COC(=O)C(c1ccc(Br)cc1)(c1cn(C)c2ccccc12)C(Nc1ccccc1)c1ccccc1 (stereo unspecified)	HCMV antiviral -79 (no result: VACV mCherry inh, VACV Venus inh, Sm TGR inh, FMDV inh, HCV inh)
Cc1[nH]c2ccccc2c1C(=O)CSc1nc2ccccc2c(=O)n1CCCN1CCOCC1	FMDV inh inconclusive, HCV inh inconclusive, HCMV antiviral -74 (no result: VACV mCherry inh)
O=C1c2ccccc2NC(c2ccc(-c3cccc([N+](=O)[O-])c3)o2)N1O (stereo unspecified)	VACV mCherry inh 12.6µM, VACV Venus inh inconclusive, Sm TGR inh inconclusive, HCMV antiviral -78.7
O=C(Nc1ccc(N2CCCC2)c(Cl)c1)c1ccco1	HCV inh inconclusive, HCMV antiviral -90 (no result: FMDV inh)

Assay outcomes: PubChem, National Center for Advancing Translational Sciences (NCATS)
